Only some compounds are listed: those with a hit (about 3.6% of all), similar ones and a draw of the others.
CF NFkB block = cystic fibrosis NF-kB activation inhibition. KKLEB NF-kB-GFP reporter, PAF-induced, GFP fluorescence overnight. inhibition, % at 5 µM. actives 0.86% (n = 360,000);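 active means at least 50% inhibition at 5 µM, scaled per plate between neutral and stimulator controls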;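 further: PAF is a Pseudomonas aeruginosa culture filtrate used as stimulus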
Peg3 prom inh = reduces Peg3 promoter-driven luciferase expression in HeLa; actives 1.7% (n = 360,000); inhibition, % at 20 µM; HeLa PEG-Prom luciferase reporter, luminescence, overnight;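 active means inhibition of at least 50% at 20 µM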
LGR2 inh = inhibitors of bursicon-induced Drosophila LGR2 receptor cAMP signaling; actives 0.35% (n = 380,000); HEK293 LGR2, CRE-luciferase, bursicon-stimulated, 4 h; AID 720647; inhibition, % at 9.99 µM;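 active means drop in luminescence signal, shown as inhibition above about 50% in the replicate tests, limit read from the data, passing the limit was not always enough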;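 further: agonist challenge used bursicon conditioned medium at about half maximal strength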
KKLEB tox = counter-screen for CF NF-kB inhibitors: cytotoxicity; KKLEB CF airway cells viability, ATPlite luminescence, overnight; hits give low values; cells stimulated with P. aeruginosa culture filtrate; activity change (cytotoxicity), % at 5 µM; actives 0.36% (n = 360,000);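 active means corrected activity change at or below -50% at 5 µM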
Mdm2-MdmX inh = inhibitors of human Mdm2/MdmX interaction; actives 3% (n = 330,000); SaOS-2 split-luciferase Mdm2/MdmX complementation, luminescence; inhibition, % at 8 µM; AID 485346;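 active means inhibition of at least 50% at 8 µM in the primary screen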
HSP90 inh = inhibitors of HSP90 luciferase refolding in rabbit reticulocyte lysate; luciferase refolding luminescence, 3 h; inhibition, % at 5.6 µM; actives 0.91% (n = 290,000);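 active means inhibition above the screen-wide mean plus 3 SD, computed separately per campaign, cut at about 16% in these data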;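 further: inhibitors lower the luminescence because luciferase stays unfolded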
Mdm2-MdmX conf = human Mdm2/MdmX binding inhibition, confirmed | shares compounds with Mdm2-MdmX inh | luminescent assay | inhibition, % at 8 µM | actives 55% (n = 10,000) | AID 489028; in the data active means inhibition above about 40%
FLuc counter = counter-screen for Mdm2/MdmX inhibitors: full-length luciferase; SaOS-2 full-length luciferase counterscreen, luminescence; AID 504607; shares compounds with Mdm2-MdmX inh; inhibition, % at 8 µM; actives 77% (n = 6,200);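 active means mean inhibition at 8 µM reaching about 37%, which flags the compound as non-specific, limit read from the data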;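 further: p53-null SaOS-2 cells with luciferase driven by a doxycycline-inducible promoter; compound on cells about two nights before reading with doxycycline added after day one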
Numbers stand for hits; 0 = inactive; ? = inconclusive; - = not tested or not shown.

SMILES	CF NFkB block	Peg3 prom inh	LGR2 inh	KKLEB tox	Mdm2-MdmX inh	HSP90 inh	Mdm2-MdmX conf	FLuc counter
Cc1ccc(OCCN2C(=O)C(=O)c3cc(C)ccc32)cc1	0	0	0	0	62.5	0	61.4	79.2
Cc1cccc(NC(=O)CSc2nc(C)c(CC(=O)c3ccc(Br)cc3)c(C)c2C#N)c1C	0	71	-	0	100	0	0	-
COC(=O)c1c(NC(=O)CSc2ncnc3c2cnn3-c2ccccc2Cl)sc2c1CCCC2	0	0	-	0	53.3	0	0	-
Cc1ccc(-c2nc3cc(NC(=O)C(C)C)ccc3o2)cc1	0	0	-	0	0	0	-	-
CC(C)NC(=O)N[C@H]1CC[C@H](CCN)O[C@@H]1CO	-	-	0	-	-	-	-	-
Cc1ccc(-n2c3nc(=O)[nH]c(=O)c-3cc3cc([N+](=O)[O-])ccc32)cc1	0	0	0	0	58.4	0	45.8	37.9
CNc1cc(N2CCCC2)ccc1[N+](=O)[O-]	0	0	0	0	0	0	-	-
CC(C)NC(=O)Nc1ccc2c(c1)C(=O)N([C@@H](C)CO)C[C@@H](C)[C@@H](CN(C)Cc1ccc(-c3ccccc3)cc1)O2	-	-	0	-	-	-	-	-
COc1cc(/C=C(/C#N)C(=O)NCCc2c[nH]c3ccccc23)ccc1OCc1ccccc1F	0	89.4	-	0	62.8	0	0	-
Cc1sc2ncnc(SC(C)C(=O)N3c4ccccc4Sc4ccccc43)c2c1C (stereo not drawn)	0	0	0	0	55.0	0	0	-
COc1ccc2c(c1)C(=O)[C@H](O)[C@@H](c1ccc(OC)c(Br)c1)O2	-	-	0	-	70.7	0	0	-
CNC[C@@H]1OCCCC[C@H](C)Oc2ccc(NC(=O)Nc3ccc(F)cc3)cc2C(=O)N([C@@H](C)CO)C[C@H]1C	-	-	0	-	-	-	-	-
CC(C)NC(=O)Nc1ccc2c(c1)CC(=O)N([C@H](C)CO)C[C@H](C)[C@H](CN(C)C(=O)Nc1ccc(F)cc1)O2	-	-	0	-	-	-	-	-
Cc1ccccc1OCC(O)Cn1c(=N)n(CCN2CCOCC2)c2ccccc21 (stereo not drawn)	0	0	0	0	0	0	-	-
COc1ccc(C2c3ccc4ccccc4c3Oc3ncn(Cc4ccco4)c(=N)c32)cc1OC (stereo not drawn)	0	0	0	0	85.1	0	54.3	67.0
COC(=O)c1cc(=O)n(Cc2ccc3c(c2)OCO3)c(=Nc2ccc(F)cc2)s1	0	51.5	?	0	56.7	0	0	-
O=[N+]([O-])c1ccc2c(c1N1CCCCC1)=NC1(CCCCC1)[N+]=2[O-]	0	0	0	0	0	0	-	-
N#C/C(=C\c1ccccc1[N+](=O)[O-])C(=O)NCc1ccccc1	0	0	0	0	0	0	-	-
COc1ccc(-c2nnc(SCc3ccccc3F)o2)cc1OC	0	0	-	0	0	0	-	-
Cc1ccc(Cn2ccsc2=NC(=O)CCl)cc1	94	0	0	-92	99	0	99	59
C[C@H](NC(=O)[C@@H]1[C@@H](CO)[C@@H]2Cn3c(cccc3=O)[C@@H]2N1Cc1ccncc1)c1ccccc1	-	-	0	-	-	-	-	-
O=C(N/N=C/c1ccccc1O)c1cccc2ccccc12	0	0	0	0	53	0	53	46
CC(C)C#Cc1cnc2c(c1)C(=O)N([C@H](C)CO)C[C@@H](C)[C@@H](CN(C)C(=O)CCN1CCCCC1)O2	-	-	0	-	-	-	-	-
Cc1c(C(=O)N/N=C/c2c(O)ccc3ccccc23)nnn1-c1nonc1N	0	0	0	0	67.2	0	81.2	52.2
Cc1ccc(C)c(NC(=S)NC(NC(=O)/C=C/c2ccccc2)C(Cl)(Cl)Cl)c1 (stereo not drawn)	0	0	-	0	81.3	0	74.0	0
Cc1ccccc1-c1ccc([C@@H]2[C@H]3CN(S(=O)(=O)c4cn(C)cn4)CCCCN3[C@H]2CO)cc1	-	-	0	-	-	-	-	-
CC1CC2(C)Oc3ccccc3CC2C(C)C1CNCCCN(C)C (stereo not drawn)	0	106.7	0	0	96.7	0	99.6	55.0

Bioassay records from PubChem BioAssay.
